The values below come from PubChem BioAssay (NCATS).

Assay [1] addresses Peroxisome proliferator-activated receptor gamma (Homo sapiens) (UniProt P37231). Nature of the assay: qHTS assay for small molecule antagonists of peroxisome proliferator-activated receptor gamma signaling (AID 588537; active = well fitted inhibition curve with a large enough effect in the signal ratio, with a control signal flat, not every such curve was filed as active; the % refers to the signal ratio; also: potency is read from the fitted curve at half-maximal effect). The method in brief:
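Fluorescence at 460 and 530 nm (405 nm excitation) reported beta-lactamase cleavage of CCF4 after 2 h room-temperature loading. HEK293 reporter cells in 1% charcoal/dextran-treated FBS had received compound and rosiglitazone for 16 h.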

Assay [2] has as its target Vitamin D3 receptor (Homo sapiens) (UniProt P11473). Nature of the assay: qHTS assay for small molecule agonists of vitamin D receptor signaling (AID 588543; calls by dose curve;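 also: 0% = DMSO basal and 100% = reference agonist control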). The method in brief:
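β-lactamase reporter, VDR-UAS-bla HEK293T, agonist mode. Cells plated 5 h at 37 °C, compound titration 16 h at 37 °C, CCF4 dye 2 h RT, ratio 460/530 nm. Hill fit → EC50, efficacy vs 50 nM 1α,25-(OH)2D3.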

Assay [3] addresses Thyroid hormone receptor beta (Homo sapiens) (UniProt P10828). Nature of the assay: qHTS assay for small molecule agonists of thyroid hormone receptor beta signaling (AID 588545; calls by dose curve;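 also: 0% = DMSO only and 100% = 10 nM T3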). The method in brief:
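Beta-lactamase reporter activity under TR response element control is measured in HEK 293 cells after 18 hrs compound exposure. Signal is ratiometric CCF4 fluorescence, 460/530 nm.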

A short description of assay [4]: qHTS assay for small molecule agonists of the antioxidant response element (ARE) signaling pathway (AID 651741; active = well fitted activation curve with a large enough effect in the signal ratio; the % refers to the signal ratio; also: potency is read from the fitted curve at half-maximal effect). A digest of the protocol: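 Stably integrated ARE-beta-lactamase reporter HepG2 cells; 16 h compound incubation, 37 C; LiveBLAzer FRET substrate 2 h at room temperature; fluorescence intensity.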
Assay [5] can be described thus: qHTS assay for small molecule activators of the p53 signaling pathway (AID 651743; active = well fitted activation curve with a large enough effect in the signal ratio, not every such curve was filed as active; the % refers to the signal ratio; also: potency is read from the fitted curve at half-maximal effect). The note with it: HCT-116 p53RE-bla, beta-lactamase FRET ratio, 16 h; activation: stronger effect = higher value. A digest of the protocol: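 Following 16 hours of compound exposure at 37 C, HCT-116 cells bearing the p53RE-bla reporter were loaded with LiveBLAzer B/G FRET substrate for 2 hours at room temperature and fluorescence intensity was recorded.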

The nature of assay [6]: qHTS assay for small molecule activators of the nuclear factor-kappa B (NF-kB) signaling pathway (AID 651749; active = well fitted activation curve with a large enough effect in the signal ratio; the % refers to the signal ratio; also: series mostly up to about 77 µM; % of control where 0% means no effect). As to conditions: NF-kB-bla ME-180 cells, beta-lactamase FRET ratio, 16 h; activation: stronger effect = higher value. The method in brief:
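In this qHTS format, compounds acting as activators increase NF-kB-driven beta-lactamase in ME-180 cells, measured as disrupted FRET after 16 hr exposure at 37C and 5% CO2.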

Assay [7] is described as follows: qHTS assay for small molecule agonists of the antioxidant response element (ARE) signaling pathway measured by Nrf2-dependant transcriptional activity (AID 720636; active = well fitted curve in the direction sought with a large enough effect in the repeat runs; an effect the other way counts as inactive or inconclusive; also: % of control where 0% means no effect). The method in brief:
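ARE-luc HepG2 cells carrying an Nrf2-responsive luciferase reporter, in medium with 1% dialyzed FBS, exposed to compound for 16 hr at 37 C, 5% CO2. Luminescence read 30 min after ONE-Glo addition.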

The nature of assay [8]: qHTS assay for cell viability of the p53RE-bla HCT-116 cell line (AID 743292). Also: % is scaled to controls: 0 for no effect and ±100 for the full control effect; nearly all actives have a fitted effect of over 55% in size. The method in brief:
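CellSensor p53RE-bla HCT-116 cells (4,000/well) pre-incubated 5 h at 37 C, then exposed to compounds in DMSO for 16 h at 37 C. Viability read as ATP content by CellTiter-Glo luminescence after 30 min at room temperature.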

For assay [9], the target named is Nuclear receptor subfamily 1 group I member 2 (Rattus norvegicus) (UniProt Q9R1A7). Nature of the assay: qHTS assay for small molecule activators of the rat pregnane X receptor (rPXR) signaling pathway (AID 651751; call rule not given here; also: 0% is about no effect). As to conditions: rPXR reporter cells, luciferase (One-Glo), 24 h.
Assay [10] is described as follows: qHTS for Inhibitors of the vitamin D receptor (VDR): Hit Validation using a Texas Red Assay (AID 602201). Also: potency is read from the fitted curve at half-maximal effect. A digest of the protocol: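 Fluorescence polarization with 1.5 uM VDR-LBD, LG19078 and 7 nM Texas Red (final). After 2 hours at ambient temperature, read at Ex 595 nm/Em 615 nm.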
Assay [11] concerns the target Peroxisome proliferator-activated receptor delta (Homo sapiens) (UniProt Q03181). Nature of the assay: qHTS assay for small molecule agonists of peroxisome proliferator-activated receptor delta signaling (AID 588534; calls by dose curve;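 also: 0% = DMSO basal wells and 100% = positive control agonist at 10 µM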). A digest of the protocol:
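Agonist-mode qHTS; reporter cells, 5 hrs 37 C pre-incubation; compound titration, 18 hrs 37 C; CCF4 dye, 2 hrs RT; fluorescence read. EC50/efficacy via Hill fit.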

Assay [12] has as its target Nuclear receptor ROR-gamma (Homo sapiens) (UniProt P51449). The experiment in a line: qHTS assay for small molecule antagonists of the retinoid-related orphan receptor gamma (ROR-gamma) signaling pathway (AID 651802).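 Also: CHO cells with doxycycline-induced ROR-gamma expression; series mostly up to about 92 µM; % is scaled to controls: 0 for no effect and ±100 for the full control effect; nearly all actives have a fitted effect of over 60% in size.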 A digest of the protocol: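 Steps: cells dispensed; compound or DMSO transferred by pin tool; doxycycline added to induce the ROR response element-driven luciferase; plates held 16hr at 37C; ONE-Glo added and luminescence measured.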

The target in assay [13] is Vitamin D3 receptor (Homo sapiens) (UniProt P11473). The experiment in a line: qHTS for Inhibitors of the vitamin D receptor (VDR): Hit Validation in Primary Screen (AID 602199). Also: potency is read from the fitted curve at half-maximal effect. As to conditions: VDR-coactivator inhibition assay, qHTS confirmation. A digest of the protocol:
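Fluorescence polarization (Ex 620/Em 688 nm) of Alexa 647-SRC2-3 peptide with 800 nM VDR and 5 uM LG19078. Compounds at several concentrations, 2 h at room temperature.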

The target is the same in assay [14]. The experiment in a line: qHTS for Inhibitors of the vitamin D receptor (VDR): Hit Validation using a Beta-Lactamase Assay (AID 602202). Also: % is scaled to controls: 0 for no effect and ±100 for the full control effect. The method in brief:
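Stably transfected HEK293 cells expressing VDR-GAL4 DNA-binding domain fusion with UAS-driven beta-lactamase reporter, activated by agonist LG190178; compounds incubated 18 h, then FRET beta-lactam substrate 2 h; cleaved substrate read at 447 nm emission.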

Assay [15] can be described thus: qHTS for Inhibitors of the vitamin D receptor (VDR): Hit Validation using a Cytotoxicity Assay (AID 602204).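 Also: plate controls were DMSO for no effect and high-concentration cycloheximide for full effect; nearly all actives have a fitted effect of over 75% in size.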 A digest of the protocol:
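Cytotoxicity counterscreen measuring cellular ATP by CellTiter-Glo luminescence. Cells (20,000/well) plated 4 hours before compound addition, then exposed for 18 hours. Cycloheximide at high concentration as positive control, DMSO as negative.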

For assay [16], the target named is Peroxisome proliferator-activated receptor gamma (Homo sapiens) (UniProt P37231). Nature of the assay: qHTS assay for small molecule agonists of peroxisome proliferator-activated receptor gamma signaling (AID 588536; active = well fitted curve in the direction sought with a large enough effect in the signal ratio, with a control signal flat, not every such curve was filed as active; the % refers to the signal ratio;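 also: 0% = DMSO basal wells and 100% = rosiglitazone at 2 µM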). A digest of the protocol: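 This is an agonist-mode beta-lactamase reporter assay in HEK293 PPAR-gamma-UAS-bla cells with 1% charcoal/dextran FBS. Compound titrations ran 16 h at 37 C before CCF4 detection. EC50 and efficacy are Hill fits scaled to 2 uM rosiglitazone (100%) and DMSO basal.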

Assay [17] in a line: qHTS assay for small molecule agonists of retinoid X receptor alpha signaling (AID 588544; calls by dose curve;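 as to activation: 0% = DMSO basal wells and 100% = reference agonist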). The note with it: HEK293T RXRa-UAS-bla, beta-lactamase reporter, 18 h; 530 nm emission.
Assay [18] addresses Retinoic acid receptor RXR-alpha (Homo sapiens) (UniProt P19793). Described as above.
Assay [19] in a line: qHTS assay for small molecule antagonists of retinoid X receptor alpha signaling (AID 588546; active = well fitted inhibition curve with a large enough effect in the signal ratio, with a control signal flat, not every such curve was filed as active; the % refers to the signal ratio; also: potency is read from the fitted curve at half-maximal effect;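 as to max response: cells stimulated with 9-cis-retinoic acid as agonist; % is scaled to controls: 0 for no effect and ±100 for the full control effect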). As to conditions: HEK293T RXRa-UAS-bla, beta-lactamase ratio, antagonist mode; measured here: W530 green channel, cytotoxicity proxy. The method in brief: (§1)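 Beta-lactamase reporter inhibition, read as CCF4 fluorescence ratio (ex 405, em 460/530 nm) after 2 h at RT. HEK293T UAS-bla cells, 2500/well, were stimulated with 9-cis-RA at 500 or 100 nM final alongside test compound for 18 h at 37 C.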

The target in assay [20] is Retinoic acid receptor RXR-alpha (Homo sapiens) (UniProt P19793). The assay is described as above. As to conditions: HEK293T RXRa-UAS-bla, beta-lactamase ratio, antagonist mode. The method in brief: as §1
For assay [21], the target named is Thyroid hormone receptor beta (Homo sapiens) (UniProt P10828). Nature of the assay: qHTS assay for small molecule antagonists of thyroid hormone receptor beta signaling (AID 588547; active = well fitted inhibition curve with a large enough effect in the signal ratio, with a control signal flat, not every such curve was filed as active; the % refers to the signal ratio;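 also: cells stimulated with 0.4 nM T3 agonist during compound exposure; series mostly up to about 77 µM; % is scaled to controls: 0 for no effect and ±100 for the full control effect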). As to conditions: TR-UAS-bla HEK293, beta-lactamase ratio, antagonist mode, 18 h. A digest of the protocol: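 TR-UAS-bla GripTite HEK293 cells in 2% charcoal/dextran FBS medium; compounds 0.59 nM to 92 uM with T3 at 0.4nM final, 18 h at 37 C. Beta-lactamase read by CCF4 fluorescence (460/530 nm); Hill fits gave IC50 and efficacy.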

Assay [22] can be described thus: qHTS assay for environmental chemicals that activate the Aryl hydrocarbon Receptor (AhR) signaling pathway (AID 651777). Also: % of control where 0% means no effect; nearly all actives have a fitted effect of over 15% in size. The note with it: 1A2-DRE human hepatoma cells, luciferase, 24 h; activation: stronger effect = higher value. The method in brief:
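Human hepatoma 1A2-DRE cells stably carrying a DRE/CYP1A2 promoter–luciferase reporter, 1,200 cells/well, exposed to compound 24 hr at 37 C. Luciferase read by One-Glo luminescence after 30 min at room temperature; increased signal marks AhR activation.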

Assay [23] deals with Peroxisome proliferator-activated receptor alpha (Homo sapiens) (UniProt Q07869). Nature of the assay: qHTS assay for small molecule agonists of the peroxisome proliferator-activated receptor alpha (PPARalpha) signaling pathway (AID 651778). Also: % of control where 0% means no effect. As to conditions: PathHunter PPARalpha complementation, chemiluminescence, 6 h; max response: stronger effect = higher value. The method in brief:
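Enzyme-fragment complementation assay in which ligand-bound PPARalpha translocates and forms an active enzyme that generates chemiluminescence. Cells were plated overnight, exposed to compound for 6 hr at 37 C, and then given detection reagent for 60 min at room temperature.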

A short description of assay [24]: qHTS assay for cell viability of HEK293 cells (AID 743288). Also: nearly all actives have a fitted effect of over 50% in size. Also: potency is read from the fitted curve at half-maximal effect. As to max response: % is scaled to controls: 0 for no effect and ±100 for the full control effect. As to conditions: ATP luminescence (CellTiter-Glo), 18 h; max response: stronger effect = lower value. The method in brief: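 ATP luminescence (CellTiter-Glo) reports metabolically competent cell number after parental HEK293 cells, 2,000/well, were treated with DMSO-dissolved compounds for 18 h at 37 C; reagent incubation 30 min, room temperature.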

Assay [25] is described as follows: qHTS assay for small molecule activators of the human pregnane X receptor (PXR) signaling pathway (AID 720659; call rule not given here; also: 0% is about no effect).

Records with an inconclusive call do not appear. The list shows a part of the results. The source made the active and inactive calls. Unless noted, calls follow the shape of the dose curve; as a rule, active = well fitted curve in the direction sought with a large enough effect; inconclusive = small, poorly fitted or top-dose-only effect, or another doubt; inactive = no such curve, though single readings can be large; an effect the other way counts as inactive or inconclusive.

Peroxisome proliferator-activated receptor gamma (Homo sapiens), sequence (P37231 whole entry, looked up): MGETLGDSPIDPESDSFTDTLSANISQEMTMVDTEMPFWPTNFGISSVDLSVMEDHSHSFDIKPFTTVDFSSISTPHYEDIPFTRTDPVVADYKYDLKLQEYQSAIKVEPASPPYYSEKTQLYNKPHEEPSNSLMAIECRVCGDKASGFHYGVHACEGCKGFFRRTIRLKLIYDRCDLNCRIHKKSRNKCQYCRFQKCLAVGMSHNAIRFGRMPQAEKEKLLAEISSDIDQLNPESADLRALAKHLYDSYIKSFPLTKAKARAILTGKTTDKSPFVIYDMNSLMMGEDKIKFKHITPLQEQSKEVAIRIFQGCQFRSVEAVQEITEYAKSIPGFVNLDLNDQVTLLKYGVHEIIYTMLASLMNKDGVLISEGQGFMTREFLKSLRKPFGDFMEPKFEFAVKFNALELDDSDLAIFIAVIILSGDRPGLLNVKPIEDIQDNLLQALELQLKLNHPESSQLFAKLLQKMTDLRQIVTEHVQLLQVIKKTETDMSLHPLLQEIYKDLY
Retinoic acid receptor RXR-alpha (Homo sapiens), sequence (P19793 whole entry, looked up): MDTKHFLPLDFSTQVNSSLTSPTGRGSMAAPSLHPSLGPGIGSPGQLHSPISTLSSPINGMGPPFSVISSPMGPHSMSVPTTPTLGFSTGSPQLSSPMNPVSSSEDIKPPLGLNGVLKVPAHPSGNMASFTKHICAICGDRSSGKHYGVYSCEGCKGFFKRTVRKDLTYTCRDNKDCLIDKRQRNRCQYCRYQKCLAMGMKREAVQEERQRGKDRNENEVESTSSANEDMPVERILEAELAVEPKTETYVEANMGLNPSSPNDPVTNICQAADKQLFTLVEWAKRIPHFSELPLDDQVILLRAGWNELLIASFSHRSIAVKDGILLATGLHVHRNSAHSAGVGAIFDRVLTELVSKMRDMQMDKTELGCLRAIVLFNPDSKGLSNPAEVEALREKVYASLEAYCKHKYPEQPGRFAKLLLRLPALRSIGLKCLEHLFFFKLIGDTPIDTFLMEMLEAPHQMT
Vitamin D3 receptor (Homo sapiens), sequence (P11473 whole entry, looked up): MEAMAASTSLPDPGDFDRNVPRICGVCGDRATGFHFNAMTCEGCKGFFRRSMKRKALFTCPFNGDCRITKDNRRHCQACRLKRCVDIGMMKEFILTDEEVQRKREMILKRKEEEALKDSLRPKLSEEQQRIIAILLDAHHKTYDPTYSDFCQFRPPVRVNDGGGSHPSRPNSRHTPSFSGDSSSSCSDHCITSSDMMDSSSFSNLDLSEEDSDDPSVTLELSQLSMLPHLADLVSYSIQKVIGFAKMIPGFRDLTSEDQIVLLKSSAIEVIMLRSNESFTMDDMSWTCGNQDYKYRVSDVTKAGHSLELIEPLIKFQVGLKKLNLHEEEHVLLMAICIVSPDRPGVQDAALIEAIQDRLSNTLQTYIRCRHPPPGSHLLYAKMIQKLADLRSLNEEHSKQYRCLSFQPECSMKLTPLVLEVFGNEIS
Thyroid hormone receptor beta (Homo sapiens), sequence (P10828 whole entry, looked up): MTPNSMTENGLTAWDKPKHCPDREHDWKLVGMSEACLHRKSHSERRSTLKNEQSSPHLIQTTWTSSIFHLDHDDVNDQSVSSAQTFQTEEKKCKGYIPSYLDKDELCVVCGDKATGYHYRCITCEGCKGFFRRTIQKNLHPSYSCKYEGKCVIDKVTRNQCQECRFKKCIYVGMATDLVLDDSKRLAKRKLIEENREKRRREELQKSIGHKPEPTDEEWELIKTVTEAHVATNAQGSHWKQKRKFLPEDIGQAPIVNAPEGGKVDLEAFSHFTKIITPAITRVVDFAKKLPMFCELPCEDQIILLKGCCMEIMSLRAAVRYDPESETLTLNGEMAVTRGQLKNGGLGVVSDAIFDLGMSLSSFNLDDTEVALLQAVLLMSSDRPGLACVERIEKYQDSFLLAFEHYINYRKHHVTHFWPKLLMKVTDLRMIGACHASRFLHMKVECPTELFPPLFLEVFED
Peroxisome proliferator-activated receptor alpha (Homo sapiens), sequence (Q07869 whole entry, looked up, the tested form may be a part): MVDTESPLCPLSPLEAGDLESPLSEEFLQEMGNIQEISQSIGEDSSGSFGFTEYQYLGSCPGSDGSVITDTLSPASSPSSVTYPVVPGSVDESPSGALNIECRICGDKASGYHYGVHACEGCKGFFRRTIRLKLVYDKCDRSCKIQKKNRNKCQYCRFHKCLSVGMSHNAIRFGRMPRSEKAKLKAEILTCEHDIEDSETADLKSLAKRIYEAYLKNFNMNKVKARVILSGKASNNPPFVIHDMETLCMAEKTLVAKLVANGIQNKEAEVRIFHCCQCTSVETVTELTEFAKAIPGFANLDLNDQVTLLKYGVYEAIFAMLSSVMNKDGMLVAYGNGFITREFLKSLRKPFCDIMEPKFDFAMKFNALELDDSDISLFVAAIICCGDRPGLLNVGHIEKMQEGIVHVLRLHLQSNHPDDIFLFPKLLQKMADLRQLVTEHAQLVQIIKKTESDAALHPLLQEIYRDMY
Peroxisome proliferator-activated receptor delta (Homo sapiens), sequence (Q03181 whole entry, looked up): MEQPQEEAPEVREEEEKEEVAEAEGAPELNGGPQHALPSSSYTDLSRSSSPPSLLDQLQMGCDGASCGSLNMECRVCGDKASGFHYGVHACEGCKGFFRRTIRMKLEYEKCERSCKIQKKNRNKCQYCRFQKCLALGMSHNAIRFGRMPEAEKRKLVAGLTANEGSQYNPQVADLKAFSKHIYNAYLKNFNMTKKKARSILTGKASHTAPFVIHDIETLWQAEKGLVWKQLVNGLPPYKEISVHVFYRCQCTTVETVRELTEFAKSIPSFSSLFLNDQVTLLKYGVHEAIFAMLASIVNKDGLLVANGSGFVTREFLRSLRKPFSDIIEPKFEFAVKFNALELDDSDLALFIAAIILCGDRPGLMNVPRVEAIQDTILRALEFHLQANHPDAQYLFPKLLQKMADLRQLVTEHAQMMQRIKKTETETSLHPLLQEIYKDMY
Nuclear receptor subfamily 1 group I member 2 (Rattus norvegicus), sequence (Q9R1A7 whole entry, looked up, the tested form may be a part): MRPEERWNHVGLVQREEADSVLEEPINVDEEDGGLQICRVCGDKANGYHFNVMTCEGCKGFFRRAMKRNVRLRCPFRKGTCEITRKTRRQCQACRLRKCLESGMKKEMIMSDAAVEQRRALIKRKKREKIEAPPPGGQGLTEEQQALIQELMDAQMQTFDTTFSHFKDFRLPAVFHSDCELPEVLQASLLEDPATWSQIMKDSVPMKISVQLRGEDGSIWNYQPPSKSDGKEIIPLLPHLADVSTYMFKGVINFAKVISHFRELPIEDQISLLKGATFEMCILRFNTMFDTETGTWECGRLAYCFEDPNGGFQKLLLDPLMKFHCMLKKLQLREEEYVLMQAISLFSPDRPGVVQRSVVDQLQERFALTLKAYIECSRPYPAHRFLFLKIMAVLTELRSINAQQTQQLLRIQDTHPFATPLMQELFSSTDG
Nuclear receptor ROR-gamma (Homo sapiens), sequence (P51449 whole entry, looked up): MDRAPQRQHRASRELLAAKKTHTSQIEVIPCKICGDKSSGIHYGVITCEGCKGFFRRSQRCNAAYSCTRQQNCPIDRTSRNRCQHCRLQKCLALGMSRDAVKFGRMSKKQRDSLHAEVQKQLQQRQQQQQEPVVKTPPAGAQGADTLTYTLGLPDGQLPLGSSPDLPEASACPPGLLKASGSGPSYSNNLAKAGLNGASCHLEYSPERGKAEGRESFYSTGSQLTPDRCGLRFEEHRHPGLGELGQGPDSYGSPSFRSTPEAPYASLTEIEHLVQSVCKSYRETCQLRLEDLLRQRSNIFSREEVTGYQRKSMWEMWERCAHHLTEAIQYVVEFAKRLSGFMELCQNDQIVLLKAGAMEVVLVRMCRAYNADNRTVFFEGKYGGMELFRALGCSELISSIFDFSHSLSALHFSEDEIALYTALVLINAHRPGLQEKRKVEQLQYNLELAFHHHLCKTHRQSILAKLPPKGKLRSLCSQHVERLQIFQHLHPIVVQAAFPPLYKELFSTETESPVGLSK

Turning to `CON=C(C(=O)OC)c1ccccc1CO/N=C(\C)c1cccc(C(F)(F)F)c1`, the results for the Potency in [1], in [4] and in [5] were 35.5 µM (active), 8.63 µM (active) and 5.01 µM (active), respectively. Further, the result in assay [2] was inactive. Besides, the Potency result in assay [3], in assay [7] and in [8] was “inactive” throughout. Also, the activation in assay [6] is 3.5% (inactive). Besides, the max response in [9] is -14.4% (inactive).
In the case of `O=C(O)CCC(=O)NCCC1=c2ccccc2=N/C1=C\c1c(O)n(Cc2ccc(F)cc2)c(=S)[nH]c1=O`, in [10], the Potency entry was “inactive”.
On to `Cc1ccc(N)c([N+](=O)[O-])c1`, for which the outcome in [11] was inactive. In addition, the Potency entry in [12] is “inactive”.
For the molecule `Cc1ccnc(-n2c(C)cc(/C=C3\C(=O)NC(=S)N(C)C3=O)c2C)c1`, in assay [13], the Potency was 29.9 µM (active). The outcome in assay [14] and in assay [15] was inactive.
`CC(C)NC(=O)N1CC(=O)N(c2cc(Cl)cc(Cl)c2)C1=O`: the Potency entry in [16], in assay [18], in assay [3] and in assay [8] was “inactive” in each case. In addition, in assay [1], the Potency is 44.7 µM (active). Moreover, the max response in [17] was 21.2%; in assay [19], 11.6%; in assay [20] it was -6.64% (inactive); in assay [23] it was 0.394% (inactive); in assay [24] it was -6.95% (inactive). Moreover, the activity change % (negative = inhibition) in [21] is 4.77% (inactive). The activation was -3.11% (inactive) in assay [6] and 14.5% (inactive) in assay [22].
Turning to `COc1cccc(C2CC3C(=O)C=CC2N3Cc2ccccc2)c1` (configuration not stated), in [10], the Potency was 28.2 µM (active).
With `CCOCn1c(-c2ccc(Cl)cc2)c(C#N)c(Br)c1C(F)(F)F`, the results for the Potency in [1], in assay [20] and in [24] were 39.8 µM (active), 2.24 µM (active) and 7.94 µM (active), respectively. Also, the Potency result in [3] was “inactive”. Besides, the max response in [19] was 0.12%; in assay [23], 14.2% (inactive). Moreover, the activation in assay [22] was -4.34% (inactive). For the same molecule, the molecule was called inactive in assay [25].
